Screening results as filed in PubChem BioAssay.
IP6K1 inh – blocks human inositol hexakisphosphate kinase 1 | Q92551 | IP6K1 kinase, ADP-Glo luminescence, 2 h; active compounds read low | activity change, % (series mostly up to about 58 µM) | actives 0.81% (n = 140,000) | AID 1645851; in the data active = activity change below about -25%
Target sequence (Q92551 whole entry, looked up): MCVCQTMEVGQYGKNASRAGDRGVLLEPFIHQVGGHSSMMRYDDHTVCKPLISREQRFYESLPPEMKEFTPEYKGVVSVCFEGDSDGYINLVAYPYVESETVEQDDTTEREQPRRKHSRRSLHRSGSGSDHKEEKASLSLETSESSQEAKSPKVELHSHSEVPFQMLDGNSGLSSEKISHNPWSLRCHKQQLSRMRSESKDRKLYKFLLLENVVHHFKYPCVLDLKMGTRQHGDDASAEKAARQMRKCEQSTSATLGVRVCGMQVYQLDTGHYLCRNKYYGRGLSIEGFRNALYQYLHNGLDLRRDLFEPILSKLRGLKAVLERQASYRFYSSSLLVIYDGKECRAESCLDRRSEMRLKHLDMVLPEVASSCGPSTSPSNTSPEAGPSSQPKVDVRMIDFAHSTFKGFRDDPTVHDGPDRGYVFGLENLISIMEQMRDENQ
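ADP-Glo luminescence measures ADP made by human IP6K1 during a 2 h RT reaction with ATP/IP6 (mix at 1.3 mM/130 uM); top library doses 57.5 and 19.1 uM final.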
KDM5B inh – KDM5B demethylase inhibition; AID 1347165; actives 2.6% (n = 220,000); Q9UGL1; Potency, µM (doses to about 57.7 µM), actives largely listed as inhibitors; KDM5B demethylase, FDH-coupled NADH fluorescence (FDH is formaldehyde dehydrogenase); also: nearly all actives have a fitted effect of over 70% in size
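Measured: NADH fluorescence change, 30 min, RT. System: KDM5BΔAP 200 nM final, H3K4me3 peptide, α-KG, Fe(II), ascorbate, NAD⁺ plus FDH, pH 7.5 HEPES. Compounds: titrated, 10 min pre-incubation with enzyme.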
SNCA expr inhib – reduces expression of the alpha-synuclein gene; HEK-293 SNCA-luciferase knock-in, luminescence, 24 h; Potency, µM (top dose mostly 57.2 µM), hits mostly inhibitors; actives 0.17% (n = 140,000); also: nearly all actives have a fitted effect of over 45% in size
SNCA viab count – counter-screen for SNCA expression inhibitors: cell viability; HEK-293-SNCA-luc viability, GF-AFC fluorescence, 24 h; Potency, µM (series often up to 57.1 µM), most hits filed as cytotoxic; actives 0.12% (n = 150,000); AID 1671193; also: nearly all actives have a fitted effect of over 30% in size
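HEK-293-SNCA-luc cells (1500/well) plated 24 h, then exposed 24 h to a dilution series; GF-AFC added 30 min at 37C, fluorescence 405/540 nm; normalised to medium-only and DMSO wells, Hill fit.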
Hits are given with their value; 0 = inactive; ? = inconclusive; - = not tested or not shown; [ ] = dose if it differs, or a comment. Rows were chosen to be rich in hits. Some 2.9% of all compounds tested hit in one or more screens of this group. Unless noted, calls follow the shape of the dose curve; as a rule, active = well fitted curve in the direction sought with a large enough effect; inconclusive = small, poorly fitted or top-dose-only effect, or another doubt; inactive = no such curve, though single readings can be large; an effect the other way counts as inactive or inconclusive.

SMILES | IP6K1 inh | KDM5B inh | SNCA expr inhib | SNCA viab count
CONC(=O)C(CC(C)C)NC(=O)c1ccc(Cl)cc1 (centres undefined) | - | 0 | - | -
COc1ccc(NC(=O)c2ccc3c(c2)NC(C)(COc2ccccc2)CO3)cc1OC (centres undefined) | 0 | 32µM | 0 | 0
O=C(NN1CCN(C(c2ccccc2)c2ccccc2)CC1)c1ccc(F)cc1Cl | - | 0 | - | -
Nc1ncc(C(=O)N[C@@H]2CC[C@@H](N)C2)c(-c2ccccc2)n1 | 0 | 22µM | 0 | 0
CN(C)C[C@@H]1CN(c2ccncn2)C[C@H]1NC(=O)NC1CCCCC1 | 0 | 0 | 0 | 0
O=[N+]([O-])c1cc(-c2nc(-c3ccccc3)no2)ccc1N1CCCCC1 | 0 | 0 | 10µM | 0
CN(C)C[C@@H]1CN(c2ccccn2)C[C@H]1NC(=O)c1ccoc1 | 0 | 28µM | 0 | 0
COc1ccc2[nH]c3c(c2c1)CCNC31CCN(Cc2ccc(F)cc2F)CC1 | 0 | 11µM | ? | 0[12.5 µM]
CN1CCC2(C1)CN(CC1CCOCC1)c1ccc(C(=O)NCCOc3ccccc3)cc12 (centres undefined) | 0 | 22µM | 0 | 0
O=C(COc1ccccc1Cl)Nc1ccc2oc(-c3ccncc3)nc2c1 | - | 0 | - | -
Cc1noc(C)c1Cc1ccc(C(=O)N2CCc3c(nc4cc(-c5ccccc5)[nH]n4c3=O)C2)o1 | 0 | ? | 0 | 0
CCN(CC)CCNC(=O)c1ccc2c(c1)N(S(C)(=O)=O)CC2 | 0 | 28µM | 0 | 0
Cc1ccc2c(n1)N(C)[C@H](CO)CCN(Cc1ccc(F)cc1)C2 | 0 | 35µM | 0 | 0
Cc1ccc(-c2c(C(=O)NCCc3ccc(Cl)cc3)nc3sccn23)cc1 | 0 | - | 0 | 0
COc1ccc2[nH]c3c(c2c1)CCNC31CCN(C(=O)c2cccnc2C)CC1 | 0 | ? | 20µM | 0[12.5 µM]
O=C(NC1CC1)c1ccc2nnc(-c3ccc(C(F)(F)F)cc3)n2c1 | 0 | 56µM | 0 | 0
Cc1ccc(C(=O)N2CCCC(c3nn[nH]n3)C2)cn1 (centres undefined) | 0 | 22µM | 0 | 0
O=C(C1CCCCC1)N1Cc2[nH]cnc2C[C@H]1c1nc(-c2ccc3ccccc3c2)no1 | 0 | 32µM | ? | ?
C=CCOC(=O)C1=C(C)N=C2SC=C(CC(=O)N3CCCC3)N2C1c1ccc(OC)cc1OC (centres undefined) | 0 | 28µM | 0 | 0
COc1ccc2c3c1CN(Cc1ccccc1)CC3=CC(C)(C)CO2 | 0 | - | - | -
CCn1cc(C(=O)N2CCC3(CC2)CN(C2CCC2)CC3CO)cn1 (centres undefined) | 0 | 10µM | 0 | 0
CC1(C(=O)NC2COC2)CN(Cc2ccccc2)Cc2ccc(Nc3ccccc3)nc21 (centres undefined) | 0 | 35µM | 0 | 0
CCCCCCCCCCCCSCC(=O)O | - | 0 | - | -
CC(C)c1noc(-c2cn(C3CCCN(C(=O)c4ccc(F)c(F)c4)C3)nn2)n1 (centres undefined) | 0 | 0 | 0 | 0
COc1cccc(CN2CCc3nc(C(=O)NCC4CC4)oc3CC2)c1 | 0 | 40µM | 0 | 0
SMILES | IP6K1 inh | KDM5B inh | SNCA expr inhib | SNCA viab count
O=C(NCc1cccs1)c1ccc2ccccc2c1 | - | 0 | - | -
COc1ccc(-c2cc(C(=O)NCc3cccnc3)c3c(c2)N(C)CCO3)cc1OC | 0 | ? | 0 | 0
O=C(N[C@H]1CO[C@H]2[C@@H]1OC[C@@H]2Nc1nccc(-c2ccc(-c3ccccc3)cc2)n1)c1ccccc1 | 0 | ? | 0 | 0
O=C(c1ccccn1)N1CCC(Oc2cccnc2)C1 (centres undefined) | 0 | 0 | 0 | 0
CCOc1nccn2c(-c3ccc(CN4CCNC(=O)C4)cc3)cnc12 | 0 | 35µM | 0 | 0
c1ccc(-c2noc(-c3cncnc3NCc3cccs3)n2)cc1 | 0 | ? | 0 | 0
COCCNC(=O)N[C@@H]1CN(c2ncccn2)C[C@H]1CN(C)C | 0 | 22µM | 0 | 0
N#Cc1ccc(CN2CCC3(CC2)COc2ccccc2C(=O)N3)cc1 | 0 | 0 | 0 | 0
COc1ccc(OCC2(C)COc3ccc(C(=O)Nc4ccn(C)n4)cc3N2)cc1 (centres undefined) | 0 | 32µM | ? | ?
CC1(CNc2ccccc2)COc2ccc(C(=O)NCc3cccs3)cc2N1 (centres undefined) | 0 | ? | ? | 0
COc1cc(C(=O)Nc2nc3c(s2)C[C@]2(C)CC[C@@H]4[C@H](OC(=O)[C@H]4C)[C@H]2[C@@H]3C)cc(OC)c1OC | 0 | 28.2µM | 0 | 0
COCCn1ccc2c(C3=CCOCC3)nc(-c3cccc(CO)c3)cc21 | 0 | 40µM | 0 | 0
CN(C(=O)CCN1Cc2ccccc2C1=O)C1CCCN(CCc2ccccc2)C1 (centres undefined) | 0 | 0 | 0 | 0
CCC1CCCCN1CCNC(=O)CCc1cc2ccccc2[nH]c1=O (centres undefined) | 0 | ? | 0 | 0
CCc1ccc(S(=O)(=O)c2cnc3ccccc3c2N2CCOCC2)cc1 | - | 0 | - | -
Cc1ccc2c(=O)cc(C(=O)Nc3ccc(S(=O)(=O)N4CCCCC4)cc3)oc2c1C | 0 | 0 | 0 | 0
COc1ccc(-c2noc(C(=O)O)c2[C@@H](C)NC(=O)c2cccn2C)cc1 | 0 | 39.8µM | 0 | 0
C[C@@H]1C(=O)O[C@H]2[C@H]1CC[C@@]1(C)Cc3sc(NC(=O)c4ccc(F)c(Cl)c4)nc3[C@@H](C)[C@H]21 | 0 | 28.2µM | 0 | 0
Cc1nc2ccc(S(=O)(=O)N(CC(=O)N3CCC(C)CC3)Cc3ccccc3)cc2s1 | - | 0 | - | -
Cc1cc(Cl)ccc1OCCN1CCN(CC2(O)CCCNC2)CC1 (centres undefined) | 0 | 0 | 0 | 0
Cc1nonc1C1CCCN1c1ccc(-c2nc(COc3ccccc3)no2)cn1 (centres undefined) | 0 | 28µM | 0 | 0
CCC1(C)CC(=O)OC(=O)C1 | - | 0 | - | -
O=C(c1ccncc1)N1CC2CCC(C1)N2Cc1ccc(-c2cccs2)cc1 | 0 | 79µM | 0 | 0
FC(F)(F)Oc1cccc(CN2CCC[C@H]2c2nc(-c3ccc(N4CCOCC4)nc3)no2)c1 | 0 | 28µM | 0 | 0
CCOc1ccc(CC(=O)N2CCCN(C)c3ccccc32)cc1 | 0 | ? | 0 | 0
COCCn1ccc2c(C3=CCOCC3)nc(-c3ccc4cn[nH]c4c3)cc21 | 0 | 40µM | 0 | 0
CN1CCN(c2cc(N3CCCC(CN4CCCCC4)C3)nc(N)n2)CC1 (centres undefined) | 0 | 0 | 0 | 0
Cc1nc(SCc2nnc(-c3ccccc3Br)o2)n(C2CCCC2)c1C | - | 0 | - | -
CN1CCN(c2ccc(-c3cn(C)c(=O)n4cc(COc5ccnn5C)nc34)cn2)CC1 | 0 | 40µM | 0 | 0
COC1CCOC2(CCN(S(=O)(=O)c3cn(C)cn3)CC2)C1 (centres undefined) | 0 | 0 | 0 | 0[12.5 µM]
